Source: PubChem BioAssay
G9a inh: inhibitors of human histone lysine methyltransferase G9a; Q96KQ7; G9a H3K9 monomethylation, AlphaScreen, 2 h; Potency, µM (highest dose often 102 µM), without a hit: top-dose activity, negative = inhibition, most hits filed as inhibitors; 8.8% of 350,000 active; AID 504332; also: potency is read from the fitted curve at half-maximal effect; nearly all actives have a fitted effect of over 75% in size
Target sequence (Q96KQ7 913-1193 limits assumed): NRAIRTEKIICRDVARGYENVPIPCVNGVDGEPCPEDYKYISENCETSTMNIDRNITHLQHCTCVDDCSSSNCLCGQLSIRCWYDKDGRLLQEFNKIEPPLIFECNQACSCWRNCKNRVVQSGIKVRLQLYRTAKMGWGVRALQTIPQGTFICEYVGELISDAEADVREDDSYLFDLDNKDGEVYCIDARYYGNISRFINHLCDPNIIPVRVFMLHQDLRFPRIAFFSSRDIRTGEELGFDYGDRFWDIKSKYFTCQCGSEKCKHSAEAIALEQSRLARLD
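Methyltransferase reactions run at room temperature for 2 h (20 nM enzyme, 500 nM biotin-H3K9 peptide, 20 uM SAM) after a 15 min compound preincubation; product detected by AlphaScreen beads and anti-H3K9me1 antibody.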
Tau fibril ThT: blocks human tau fibril formation measured by thioflavin T; AID 1460; recombinant tau K18 P301L, heparin-induced fibrillization, ThT fluorescence; P10636; 2.1% of 270,000 active; Potency, µM (highest dose often 57.4 µM), inactives show at the highest dose activity, negative = inhibition, actives largely listed as inhibitors; also: potency is read from the fitted curve at half-maximal effect; nearly all actives have a fitted effect of over 55% in size
Target sequence (P10636 561-689 P618L limits assumed): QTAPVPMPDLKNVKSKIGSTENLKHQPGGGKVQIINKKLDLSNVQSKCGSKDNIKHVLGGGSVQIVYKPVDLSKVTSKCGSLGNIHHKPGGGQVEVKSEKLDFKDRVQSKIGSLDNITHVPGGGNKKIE
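Fibril formation assay: tau K18 P301L at 15 uM with trace Alexa 594 label, heparin inducer 20 uM, pH 7 sodium acetate buffer, 37 C for 6 hr; endpoint ThT signal.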
Tau fluor counter: counter-screen for tau fibril formation inhibitors | tau K18 P301L Alexa594 fluorescence, heparin fibrillization | Potency, µM (doses to about 57.7 µM), for the others: at the top dose activity change, negative = decrease | 0.93% of 280,000 active; also: potency is read from the fitted curve at half-maximal effect; nearly all actives have a fitted effect of over 55% in size
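Human tau K18 P301L (15 uM unlabeled, 0.24 uM Alexa 594-labeled) in 100 mM sodium acetate pH 7 with 20 uM heparin, 6 hr at 37 C. ThT 30 uM added, 1 hr ambient; Alexa 594 FP and total fluorescence read at 555/632 nm.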
Sfp PPTase inh: inhibitors of Bacillus subtilis Sfp phosphopantetheinyl transferase | Potency, µM, for inactives: largest response in the series, negative = inhibition, actives largely listed as inhibitors | Q9F4F7 | 3.5% of 310,000 active | AID 1490 | Biochemical Sfp PPTase activity, qHTS;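 also: the enzyme is Sfp with the accession as filed and its product quenches rhodamine fluorescence; potency is read from the fitted curve at half-maximal effect; 0% = enzyme reaction without inhibitor and -100% = no enzyme wells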
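Compounds were incubated with enzyme (final 15 nM) for 15 min at room temperature before substrate addition started the reaction. Fluorescence at 525 nm excitation, 598 nm emission was recorded immediately and after 30 minutes.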
FBPA coupling cs: inhibits coupling enzyme system, counter-screen for aldolase hits; coupling enzyme system counterscreen, AmpLite Red fluorescence; activity change, negative = inhibition, % at 58.2 µM, hits read low; 0.67% of 290,000 active; AID 2472; in the data active = activity change below about -30%
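Fluorescence at 525 nm excitation and 598 nm emission measured inhibition of the coupled detection system without aldolase. Compounds (at 57.5 uM final) were preincubated 10 min at room temperature with coupling enzyme reagent before a 20 min substrate/AmpLite Red step.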
Tau FP inhib: inhibitors of human tau fibril formation; 0.39% of 280,000 active; Potency, µM (top dose mostly 57.7 µM), for inactives: at the highest dose activity, negative = inhibition, most hits filed as inhibitors; P10636; K18 P301L tau heparin fibrillization, Alexa594 FP, 6 h; AID 1468; also: potency is read from the fitted curve at half-maximal effect; nearly all actives have a fitted effect of over 55% in size
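Quantitative HTS format: compounds meet 15 uM recombinant K18 P301L tau and Alexa 594-tau tracer in 100 mM sodium acetate pH 7; 20 uM heparin triggers fibrillization at 37 C over 6 hr; FP gives the signal.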
* marks the source's active call; other numbers are inactive results; ? = inconclusive; . = no result shown; [ ] = dose if it differs, or a comment. Rows were chosen to be rich in hits. Some 11% of all compounds tested hit in one or more screens of this group. Unless noted, calls follow the shape of the dose curve; as a rule, active = well fitted curve in the direction sought with a large enough effect; inconclusive = small, poorly fitted or top-dose-only effect, or another doubt; inactive = no such curve, though single readings can be large; an effect the other way counts as inactive or inconclusive. Unless noted, % is scaled to controls: 0 for no effect and ±100 for the full control effect.

SMILES	G9a inh	Tau fibril ThT	Tau fluor counter	Sfp PPTase inh	FBPA coupling cs	Tau FP inhib
Cc1cccc(Oc2nc3c(C)cccn3c(=O)c2/C=C(\C#N)c2nc3ccccc3[nH]2)c1	-6%[59 µM]	?	-2%	.	.	0%
O=C1C(c2c(O)[nH]c3ccccc23)=Nc2ccccc21	5%[59 µM]	?	?	16%	2	-3%
COc1ccc(C2NC(=S)N3C(c4ccc(OC)cc4)NC(=S)N23)cc1 (stereo not given)	4µM*	-27%	-6%	56µM*	2	0%
O=C(Nc1ccc(Cl)cc1C(=O)N1CCCC1)c1cccc([N+](=O)[O-])c1	-2%	-2%	-7%	-14%	-3	-4%
COCc1nnc(NC(=O)C2CC(=O)N(C3CCCC3)C2)s1 (stereo not given)	28µM*	.	.	?	1	.
CC(=O)Oc1ccc(NC(=O)Cc2ccccc2)c(C(=O)O)c1	71µM*	3%	9%	-7%	-1	3%
NC(=S)N/N=C/c1ccc(-c2cccc([N+](=O)[O-])c2)o1	7%[59 µM]	?	-27%	-1%	-1	3%
CCCCCCCCCCC1=C(C)C(=O)C(OC)=C(OC)C1=O	5µM*	?	-22%	-16%	-44*	12%
CC(C)CN(c1ccccc1)S(=O)(=O)c1nnc(NC(=O)C2CCCCC2)s1	-33%[59 µM]	?	-11%	.	.	0%
COc1cccc(-c2cnc(NCc3ccccc3Cl)n2C)c1	10µM*	?	?	.	.	8%
COc1ccc(-n2nc3cc(C)c(NC(=O)c4ccc(C)cc4C)cc3n2)cc1Cl	?	-8%	-12%	.	.	-2%
Cn1nc(-c2ccccn2)nc2c(=O)n(C)c(=O)nc1-2	14µM*	5.6µM*	-20%	50µM*	-76*	?
CSCCC(NC(=O)COc1ccccc1)C(=O)N1CCCC(C(F)(F)F)C1 (stereo not given)	5%[2.33 µM]	.	.	.	.	.
Cn1c(=O)[nH]c(=O)c2c1nc(Br)n2C/C=N/NC(=O)c1ccccc1	0%	-12%	-9%	4%	1	-5%
N#Cc1c(N)n(-c2ccc(C(=O)O)cc2)c2nc3ccccc3nc12	-5%[59 µM]	-4%	-7%	18%	-9	-9%
CN1C(=O)C2(c3ccccc31)N(c1ccccc1)C(=O)CS2(=O)=O (stereo not given)	-9%[59 µM]	-1%	-8%	.	.	-6%
O=S(=O)(c1ccc2ccccc2c1)N1CCN(C2CCN(Cc3ccccc3)CC2)CC1	5µM*	3%	-13%	?	-1	2%
CC1=NN(c2ccc(C(=O)O)cc2)C(=O)CC1	-19%	.	.	4%	-1	.
COc1ccc(N2CCN(C(=O)c3cccc(Cn4cc(Cl)cn4)c3)CC2)cc1	18µM*	?	-19%	-21%	2	-5%
O=C(Nc1ccc(Cl)c(S(=O)(=O)Nc2ccccc2Cl)c1)c1cccs1	2%[59 µM]	-6%	25µM*[quencher]	13%	9	?
Cc1ccc(N=Nc2c(N)n[nH]c2N)cc1	35µM*	.	.	10%	0	.
O=C(O)c1c(Cl)c(Cl)c(Cl)c(Cl)c1-c1c2cc(I)c(=O)c(I)c-2oc2c(I)c(O)c(I)cc12	1.8µM*	3.2µM*	1.6µM*[fluorescent]	14µM*	3	-130%
CCOC(=O)c1c(NC(=O)COc2cccc(C(F)(F)F)c2)sc2c1CCCCC2	5.6µM*	-18%	-2%	.	.	-6%
O=C(Nc1ccncc1)Nc1cccc(Cl)c1Cl	-2%	.	.	4%	0	.
Cc1[nH]nc(N)c1N=Nc1ccc(Br)cc1	.	11µM*	?	0%	1	6%
Fc1ccc(-n2c(-c3ccc4c(c3)OCO4)n[nH]c2=S)cc1Cl	1.4µM*	-6%	-11%	-9%	4	4%
CC(C)SC1=NC(C)(C)C=C(/C=C/c2ccc(Cl)cc2Cl)N1	45µM*	?	-21%	3%	-8	-8%
CCS(=O)(=O)c1nc(S(=O)(=O)c2ccc(Cl)cc2)c(NCc2ccc(Cl)cc2)s1	2%[59 µM]	10%	-16%	.	.	-6%
COC(=O)c1ccc([C@H]2Nc3ccc(S(=O)(=O)Nc4ccc(C)cc4)cc3[C@H]3C=CC[C@H]32)cc1	3.5µM*	?	?	.	.	1%
